A short description of this assay: Secondary Assay for General miRNAs Modulators and/or Inhibitors/Activators of miR-21: miR-30 Firefly Luciferase Assay for second round cherrypicks. As to conditions: HeLa miR-30 FLuc reporter, luminescence, 48 h. The source says: MLPCN Grant: 1 R21 NS059478-01 Assay Provider: Qihong Huang, The Wistar Institute NCGC Assay Overview: MicroRNAs (miRNAs) are endogenously encoded small (~20-25 nucleotides), nonprotein-coding RNAs that are involved in post-transcriptional repression of target messenger RNAs (mRNAs) (Le and Hannon, 2004). Estimated to be involved in the regulation of 30% of all protein-coding mRNAs (Filipowicz et al., 2008), miRNAs play a significant role in many biological processes including cellular differentiation and tissue development (Ghildiyal and Zamore, 2009). […] Compounds active in the miR-21 FLuc assay were clustered using Leadscope and active chemical series were prioritized based on chemical properties, potential for medicinal chemistry optimization, and SAR. Within each chemical series, representative compounds were re-acquired to test for activity in a secondary assay based on the quality of their CRC, efficacy, and potency. […]
NCGC Assay Protocol Summary: Reagents: HeLa cells stably expressing firefly luciferase (FLuc) under the control of a CMV promoter (upstream) and a miR-30 binding sequence directly downstream of the gene. […] After a 15 minute incubation to allow for cell lysis, luciferase activity was measured using a ViewLux CCD imager (PerkinElmer), with an average exposure time of 2-12 seconds. […]

Structures are written as SMILES. Results filed as inconclusive are left out. The source made the active and inactive calls. Calls come from the whole dose curve; as a rule, active = well fitted inhibition curve with a large enough effect; inconclusive = small, poorly fitted or top-dose-only effect; inactive = flat fitted curve, though single readings scatter.

`O=c1c2ccccc2nc(Cc2ccccc2)n1-c1ccccc1`: the Potency is 20 µM (active).

Values taken from PubChem BioAssay AID493179 (National Center for Advancing Translational Sciences (NCATS), 2011).
